# Screens: PubChem BioAssay, several laboratories
# TPT1 inhibitor: C. albicans TPT1 enzyme inhibition; recombinant caTPT1, FP RNA substrate dephosphorylation; inhibition, % at 5 µM; 300,000 tested, 0.81% active; AID 1962;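 active = inhibition above the mean of all tested compounds plus 3 SD, set per screening campaign, cut at about 24% in these data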;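 note: plate controls were DMSO alone for no effect and ferristatin control at 100 nM for full effect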
# CRFR2-BP ag: agonists of human CRF-binding protein/CRF-R2 receptor complex; HEK293 CRF-R2/CRF-BP, calcium dye fluorescence (FLIPR); percent of saturating CRF peptide response; activation, % at 13.2 µM; 350,000 tested, 0.46% active;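 active = activation of at least 50%, plus an integration ratio under a set limit after plate pattern correction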;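 note: plate controls were neutral control wells without compound for no effect and CRF at EC100 for full effect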
# CRFBP-R2 block: antagonists of CRF-binding protein/CRF-R2 receptor complex; HEK293 CRF-R2/CRF-BP, CRF-induced calcium fluorescence; inhibition, % at 11.8 µM; 350,000 tested, 0.59% active; AID 588475;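 active = inhibition of the ligand-induced calcium signal above about 50% at the single tested concentration, limit read from the data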
# Myeloid diff MLP: myeloid differentiation induction. 360,000 tested, 1% active. calls only at 10 µM. ER-HoxA9 myeloid progenitors, lysozyme-GFP differentiation, flow cytometry;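 active = normalized GFP-positive differentiation at or above the plate's own cutoff, the solvent-only control mean plus 3 SD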;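 note: cells exposed to compound for four days before flow analysis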
# IDE cell inh: cellular human IDE inhibition; AID 434962; 320,000 tested, 0.41% active; inhibition, % at 5.59 µM; P14735; HEK cells, FAbetaB cleavage, fluorescence polarization;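 active = percent inhibition above the average of all tested compounds plus 3 SD, set per screening campaign, cut at about 16% in these data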;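 note: IDE supplied by intact live HEK cells; FP after avidin binding of uncleaved biotin substrate so inhibition keeps polarization high; 0% = DMSO wells and 100% = 60 µM reference IDE inhibitor Ii1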
# Target sequence (P14735 whole entry, looked up): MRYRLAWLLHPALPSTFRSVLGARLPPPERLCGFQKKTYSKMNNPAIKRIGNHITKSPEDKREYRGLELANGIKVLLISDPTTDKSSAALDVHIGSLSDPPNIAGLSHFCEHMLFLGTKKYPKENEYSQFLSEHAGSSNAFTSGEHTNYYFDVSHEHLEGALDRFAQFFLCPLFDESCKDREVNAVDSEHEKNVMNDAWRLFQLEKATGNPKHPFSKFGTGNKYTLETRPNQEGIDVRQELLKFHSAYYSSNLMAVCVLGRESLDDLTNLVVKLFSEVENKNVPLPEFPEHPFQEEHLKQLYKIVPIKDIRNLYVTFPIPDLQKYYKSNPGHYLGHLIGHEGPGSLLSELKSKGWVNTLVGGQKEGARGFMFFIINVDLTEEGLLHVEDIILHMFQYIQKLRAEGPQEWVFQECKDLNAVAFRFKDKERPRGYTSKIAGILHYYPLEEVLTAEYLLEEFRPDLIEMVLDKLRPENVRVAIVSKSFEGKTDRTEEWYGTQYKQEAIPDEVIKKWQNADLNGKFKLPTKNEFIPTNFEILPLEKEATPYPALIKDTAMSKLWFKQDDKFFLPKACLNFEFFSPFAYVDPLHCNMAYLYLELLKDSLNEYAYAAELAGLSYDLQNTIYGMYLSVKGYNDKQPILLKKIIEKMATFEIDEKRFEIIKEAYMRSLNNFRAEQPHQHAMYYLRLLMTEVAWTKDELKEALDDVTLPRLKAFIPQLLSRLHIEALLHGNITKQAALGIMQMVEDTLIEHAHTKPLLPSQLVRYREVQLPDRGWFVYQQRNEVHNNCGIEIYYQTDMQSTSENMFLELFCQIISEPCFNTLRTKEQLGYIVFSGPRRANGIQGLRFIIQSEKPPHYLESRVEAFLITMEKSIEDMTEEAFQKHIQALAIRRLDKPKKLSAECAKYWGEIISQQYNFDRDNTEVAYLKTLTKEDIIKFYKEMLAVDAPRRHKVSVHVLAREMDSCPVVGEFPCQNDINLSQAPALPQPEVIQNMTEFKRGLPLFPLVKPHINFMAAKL
# IDE act: IDE (human) activation, cell-based. P14735. HEK cells, FAbeta-B cleavage, fluorescence polarization; 0% vehicle, 100% cell-free pure enzyme wells. activation, % at 5.96 µM. 340,000 tested, 0.073% active. AID 493087;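 active = activation above the mean of all tested compounds plus 3 SD, set per screening campaign, cut at about 17% in these data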
# Myeloid diff: compounds promoting myeloid differentiation | shares compounds with Myeloid diff MLP | ER-HoxA9 myeloid progenitors, GFP/Mac1 double-positive flow | calls only | 2,300 tested, 2% active;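 active = share of green or green-and-red cells above 9 and 9% in run 1 or 4 and 3% in run 2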
# GFP autofluor: compound fluorescence in myeloid differentiation counter-screen; shares compounds with Myeloid diff MLP; ER-HoxA9 myeloid progenitors, no estrogen, GFP autofluorescence flow cytometry; vehicle wells 0%, positive control 100%; fluorescence response, % (concentration not given with the values); 2,300 tested, 7.4% active;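 active = over 5% cells positive for green fluorescent reporter, or over 2% positive for both it and APC stain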;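 note: range taken on the double positive population between DMSO and positive control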
# The depositor's hits bear a star; i = inactive; . = no result shown; + = active, no number. An excerpt weighted towards active compounds, which were near 2.6% of everything screened.
SMILES,TPT1 inhibitor,CRFR2-BP ag,CRFBP-R2 block,Myeloid diff MLP,IDE cell inh,IDE act,Myeloid diff,GFP autofluor
OCCNc1nnc(-c2ccccc2)c(-c2ccccc2)n1,0.4,-0.5,-4.6,i,-0.5,-4.3,.,.
O=C(NNC(=O)c1cccs1)c1ccccc1,-1.8,0.4,13.6,i,2.8,1.4,.,.
C=CCc1c(C)nc(-c2ccccc2)nc1N/N=C/c1ccccc1,3.5,-1.4,-19.0,i,2.2,-0.7,.,.
COc1ccc(S(=O)(=O)N2CC(=O)Nc3ccccc32)cc1,2.5,-0.5,5.5,i,-2.2,1.6,.,.
O=C1N/C(=C/c2ccc(N3CCOCC3)cc2)C(=O)N1Cc1ccc(F)cc1,-5.0,4.0,0.7,i,0.3,2.9,.,.
COc1cc(/C=C/C(=O)OC[C@H]2O[C@H](OC3(CO)OC(CO)C(O)C3O)[C@H](O)[C@@H](O)[C@@H]2O)ccc1O (stereo not given in full),.,0.9,-4.9,i,1.8,3.1,i,0.0
O=C(O)CCCCCNC(=O)CCn1cnc2ccccc2c1=O,-0.3,-0.1,-8.1,i,-5.0,2.0,.,.
CCC(Oc1ccc(C)cc1)C(=O)Nc1ccccc1C(=O)N1CCOCC1 (stereo not given),-2.9,-0.1,14.2,i,3.3,5.1,.,.
Cc1cc(C)c(S(=O)(=O)NC2CC(C)(C)NC(C)(C)C2)cc1C,-1.1,-1.8,5.7,+,-7.7,3.0,i,0.0
NC(=O)c1ccsc1NC(=O)CSc1nnc(NC2CC2)s1,.,-1.0,19.5,i,1.5,3.1,.,.
NC(=O)NNC1=Nc2cccc3cccc1c23,-7.8,0.8,-3.0,i,-4.3,0.9,i,0.0
O=C(Nc1nc(-c2cccs2)cs1)c1ccc(S(=O)(=O)N2CCCCC2)cc1,3.9,2.8,-11.6,i,6.6,7.2,.,.
COC(=O)c1ccc(C[n+]2ccccc2)cc1,-3.0,-0.5,3.4,i,-2.1,2.6,.,.
COc1cccc(/C=N/NC(=O)c2cc(-c3cccn3C)n[nH]2)c1O,-0.7,-0.5,6.0,i,3.9,4.0,i,0.0
N#Cc1ccc(NN=Nc2ccccc2C#N)cc1,.,-3.5,6.8,i,.,.,.,.
COc1ccc(-c2nnc(SCC(=O)Nc3cc(C)on3)n2C)cc1OC,-7.4,0.3,-5.4,+,-4.3,11.0,i,0.3
CCCCCN(C(=O)NC(=O)NCCCC)S(C)(=O)=O,-2.9,0.6,3.1,i,-2.7,4.7,.,.
CC(C)n1nc(C(=O)Nc2cccc(S(=O)(=O)N3CCOCC3)c2)c2ccccc2c1=O,.,-0.3,5.2,i,-1.6,3.7,.,.
C=CCNC(=O)C1CCCN(S(C)(=O)=O)C1 (stereo not given),1.0,4.7,14.9,i,1.6,4.2,i,0.5
CCC1CCCCN1S(=O)(=O)c1ccc(-n2cnnn2)c(C)c1 (stereo not given),-2.2,-0.8,-1.4,i,0.6,4.5,.,.
CCN(CC)c1ccc(NC(=O)COC(=O)/C=C/c2nc3ccccc3s2)cc1,-0.8,-0.1,-4.0,i,0.7,4.9,.,.
NS(=O)(=O)c1cccc(NC(=O)CSc2n[nH]c(-c3ccccc3Br)n2)c1,.,-0.5,6.5,i,.,-2.8,.,.
COc1cc(S(=O)(=O)n2ccc(C)n2)c(OC)cc1Cl,-3.5,-1.8,-0.7,+,1.9,-0.4,i,0.0
CCOC(=O)c1[nH]c2ccccc2c1NC(=O)c1ccc(Br)o1,-2.7,-2.4,-62.1,+,4.7,-3.6,i,0.0
O=C1NN(c2ccccc2)C(=O)/C1=C/c1ccc(Sc2cccc3ccccc23)o1,4.5,-0.4,-47.9,i,-1.6,-3.7,.,.
SMILES,TPT1 inhibitor,CRFR2-BP ag,CRFBP-R2 block,Myeloid diff MLP,IDE cell inh,IDE act,Myeloid diff,GFP autofluor
COc1ccc(-c2nc(NC(=O)C3CC(=O)N(Cc4ccco4)C3)sc2C)cc1 (stereo not given),.,-1.4,-7.8,i,-0.1,3.8,i,0.0
CCCCOCCCNC(=O)C[C@@H]1C[C@@]2(C(=O)OCC)CCCC=C2N(Cc2ccc3c(c2)OCO3)C1=O,.,.,.,i,.,.,.,.
COc1ccc2[nH]c3c(c2c1)[C@@H]1CCN2C(=O)CCC[C@H](C3)[C@H]12,-2.7,-1.5,1.4,+,-0.5,-0.2,i,0.0
Cc1cc(C(=O)OCC(N)=O)c(C)n1-c1ccccc1,1.5,-2.6,-0.2,i,-2.9,5.1,.,.
Cc1cccc(N2CC(O)(c3cccs3)[N+]3=C2CCCCC3)c1 (stereo not given),-0.4,1.9,-7.3,i,0.3,4.8,.,.
O=C(NC(c1cccnc1)c1ccc2c(c1)OCO2)C1CCN(CCOc2ccc(Cl)cc2Cl)CC1 (stereo not given),.,.,.,i,.,.,.,.
CC(=O)c1ccc(NC(=O)C(=O)c2cn(CC(=O)N3CCCCC3)c3ccccc23)cc1,0.6,0.8,0.9,i,-2.7,4.4,.,.
COc1ccc(/C=N\NC(=O)CNC(=O)C2COc3ccccc3O2)cc1[N+](=O)[O-] (stereo not given),0.4,-0.6,7.6,i,-1.1,5.6,.,.
CSc1ccccc1C(=O)NC1CCCC1,4.6,0.4,-27.8,i,-1.0,5.6,i,0.0
S=C(Nc1ccccn1)Nc1ccccc1Cl,-2.0,0.3,-12.8,i,4.1,0.5,.,.
C=CCOC(=O)c1cc(-c2ccc(/C=C3\C(=O)NC(=O)C(C#N)=C3C)o2)ccc1Cl,.,1.0,-10.9,i,.,-0.3,.,.
CCCCCN(C(=O)NC(=O)Nn1cnnc1)S(C)(=O)=O,-0.3,2.1,11.0,+,-2.6,2.0,i,0.0
COc1ccc(CCNC(=O)CCCOc2ccc(Cl)cc2)cc1OC,-3.1,-3.2,1.2,i,4.7,1.1,.,.
CCCC(=O)C1=C(O)C(C(=O)OC)C(C)(C)CC1=Nc1ccccc1 (stereo not given),-0.4,-1.7,-27.4,i,3.5,-3.1,i,0.3
COc1ccccc1CCn1cnc(-c2ccc(OC)c(OC)c2)c1C(C)C,.,.,.,i,.,.,i,0.5
O=[N+]([O-])c1ccc2[nH]c(O)c(N=Nc3ccc(F)cc3)c2c1,0.0,2.8,6.7,+,3.8,5.5,i,9.8*
Cc1nc2ccccc2n1CC(O)COCC1CC=CCC1 (stereo not given),-2.1,0.2,19.9,+,1.6,0.6,i,0.0
